According to PubChem BioAssay:
The source made the active and inactive calls.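 Rule for the calls: active = viability loss from added drug above about 55%, and viability with drug at most 40%, in both replicates (limit read from the data, passing the limit was not always enough); inconclusive = both conditions met in only one replicate; inactive = neither replicate meets both conditions.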

Experiment: reversal of MRP1-mediated doxorubicin resistance, pilot screen, H69AR cells, doxorubicin co-treatment (AID 601)
Details: H69AR cells + 2 uM doxorubicin, CellTiter-Glo, 72 h; at 10 µM; stronger effect = higher value

Q: With `O=C(c1nc2n(n1)C(c1ccc(Cl)cc1)C=C(c1ccccc1)N2)N1CCOCC1` (configuration not stated) as the compound, how does the differential viability (reversal) read?
A: -6.89% (inactive)

Q: For `Cc1cc(N2C(=O)C(O)=C(C(=O)c3ccc(C)o3)C2c2cccs2)no1` (configuration not stated), which differential viability (reversal) is on record?
A: -4.59% (inactive)

Q: With `Cc1cc(NCCCn2ccnc2)n2c(nc3ccccc32)c1C#N` as the compound, how does the differential viability (reversal) read?
A: 7.14% (inactive)

Q: With `COc1ccc(CCNS(=O)(=O)c2ccc3c(c2)OCCO3)cc1` as the compound, how does the differential viability (reversal) read?
A: 10.1% (inactive)

Q: For `Cc1ccc(C)c(C(=O)NC2CC(C)(C)NC(C)(C)C2)c1`, which differential viability (reversal) is on record?
A: -0.525% (inactive)

Same assay, conditions: H69AR cells + 2 uM doxorubicin, CellTiter-Glo, 72 h; measured here: viability with 2 uM doxorubicin; at 10 µM; stronger effect = lower value

Q: With `COC(=O)c1ccc2c(c1)C(=O)N(C1CCCCC1)C2=O` as the compound, how does the viability read?
A: 96.7%

Q: With `CCOc1ccc(OCC)c(NS(=O)(=O)c2ccc3c(c2)n(C)c(=O)c(=O)n3C)c1` as the compound, how does the viability read?
A: 89.7%

Q: For `CC(=O)OC(C(=O)NCc1ccco1)c1cccnc1` (configuration not stated), which viability is on record?
A: 83.6%

Q: With `Cc1ccccc1CN1CCN(C(=O)c2cccc(F)c2)CC1` as the compound, how does the viability read?
A: 96.9%

Q: With `CCN(CC)CCCN1C(=O)C(=O)/C(=C(/O)c2ccc(C)cc2)C1c1ccccn1` (configuration not stated) as the compound, how does the viability read?
A: 93.6%

Q: For `COc1ccc(CCNS(=O)(=O)c2ccc(C(=O)NCc3ccco3)cc2)cc1OC`, which viability is on record?
A: 85.6%

Q: With `O=C(Nc1ccc(Cl)c(Cl)c1)Nc1cc(C(=O)N2CCOCC2)ccc1N1CCCCC1` as the compound, how does the viability read?
A: 91.8%

Q: Which viability does the source give for `COc1ccc(-c2coc3c(CN4CCCCC4)c(O)c(CN4CCCCC4)c(O)c3c2=O)cc1` here?
A: 1.5%

Q: With `CCc1nnc(NC(=O)CSc2nnc(-c3ccoc3C)n2CC(C)C)s1` as the compound, how does the viability read?
A: 93.8%

Q: Which viability does the source give for `O=C(O)C1C2CCC(C2)C1C(=O)NCCCn1ccnc1` (configuration not stated) here?
A: 84.4%

Q: With `COc1cccc2cc(C(=O)n3ccc(C)n3)c(=O)oc12` as the compound, how does the viability read?
A: 90.6%

Q: With `CC1(C)CC(=O)c2cc(OCC(=O)N3CCN(c4ccccc4F)CC3)ccc2O1` as the compound, how does the viability read?
A: 88.9%

Q: With `O=C(CSc1nnc(-c2ccccc2)o1)N1CCc2ccccc2C1` as the compound, how does the viability read?
A: 93.1%

Q: For `CCS(=O)(=O)c1nc2ccccc2n1CC(=O)N1CCOCC1`, which viability is on record?
A: 87.2%

Q: Which viability does the source give for `O=C(Cn1cnc2sc(-c3ccccc3)cc2c1=O)N1CCOCC1` here?
A: 93.4%

Q: Which viability does the source give for `Cc1ccc(NCc2nnc(SCC(=O)NCc3ccco3)n2CC2CCCO2)cc1Cl` (configuration not stated) here?
A: 95.8%

Q: With `Cn1nc(-c2ccc(C(=O)N3CCN(c4ccccc4)CC3)cc2)c2ccccc2c1=O` as the compound, how does the viability read?
A: 88.9%

Q: For `CCc1nnc(NC(=O)CCC(=O)Nc2ccccc2)s1`, which viability is on record?
A: 92.9%

Q: Which viability does the source give for `COc1cccc(-c2csc3nc[nH]c(=O)c23)c1` here?
A: 70%

Q: For `COc1cccc(-n2c(SCC(=O)OC(C)C)nnc2-c2cccnc2)c1`, which viability is on record?
A: 93.2%

Q: For `CC(=O)c1ccc(NC(=O)CSc2nnc(-c3ccoc3C)n2Cc2ccccc2)cc1`, which viability is on record?
A: 89.6%

Q: With `O=C(Nc1ccc2c(c1)C(=O)N(C1CCCCC1)C2=O)C1CCCO1` (configuration not stated) as the compound, how does the viability read?
A: 92.6%

Q: Which viability does the source give for `CN(Cc1nc(-c2ccncc2)no1)S(=O)(=O)c1ccc(Br)cc1` here?
A: 93.9%

Q: With `O=C(CCCN1C(=O)c2ccccc2C1=O)NCc1cccnc1` as the compound, how does the viability read?
A: 91.3%

Q: With `Nc1nc(CN2CCOCC2)cs1` as the compound, how does the viability read?
A: 96.1%

Q: Which viability does the source give for `O=C1CC(C(=O)Nc2ccccc2)C2(CCCC2)O1` (configuration not stated) here?
A: 90.8%

Q: With `CCC1(CC)C(=O)N(C)C(=O)NC1=NCc1ccccc1` as the compound, how does the viability read?
A: 94.7%

Q: Which viability does the source give for `O=C(CN1C(=O)COc2ccccc21)NCCCN1CCc2ccccc2C1` here?
A: 83.2%

Q: For `COc1ccccc1CNC(=O)C1CCN(S(=O)(=O)N2CCCCC2)CC1`, which viability is on record?
A: 80.2%

Q: Which viability does the source give for `CCCN(CCC)CCCNS(=O)(=O)c1ccc2c(c1)oc(=O)n2C` here?
A: 93.8%

Q: Which viability does the source give for `O=C(COC(=O)c1ccc(NS(=O)(=O)c2ccc3c(c2)OCCO3)cc1)NCC1CCCO1` (configuration not stated) here?
A: 95.8%

Q: Which viability does the source give for `O=C(c1nc2n(n1)C(c1ccc(Cl)cc1)C=C(c1ccccc1)N2)N1CCOCC1` (configuration not stated) here?
A: 98.8%

Q: With `Cc1cc(N2C(=O)C(O)=C(C(=O)c3ccc(C)o3)C2c2cccs2)no1` (configuration not stated) as the compound, how does the viability read?
A: 84.5%

Q: With `Cc1cc(NCCCn2ccnc2)n2c(nc3ccccc32)c1C#N` as the compound, how does the viability read?
A: 93.3%

Q: For `COc1ccc(CCNS(=O)(=O)c2ccc3c(c2)OCCO3)cc1`, which viability is on record?
A: 92.6%

Q: Which viability does the source give for `Cc1ccc(C)c(C(=O)NC2CC(C)(C)NC(C)(C)C2)c1` here?
A: 87.3%

Same assay, conditions: H69AR cells, CellTiter-Glo, 72 h; compound alone cytotoxicity; at 10 µM

Q: With `COC(=O)c1ccc2c(c1)C(=O)N(C1CCCCC1)C2=O` as the compound, how does the viability read?
A: 104%

Q: With `CCOc1ccc(OCC)c(NS(=O)(=O)c2ccc3c(c2)n(C)c(=O)c(=O)n3C)c1` as the compound, how does the viability read?
A: 95.1%

Q: With `CC(=O)OC(C(=O)NCc1ccco1)c1cccnc1` (configuration not stated) as the compound, how does the viability read?
A: 87%

Q: With `Cc1ccccc1CN1CCN(C(=O)c2cccc(F)c2)CC1` as the compound, how does the viability read?
A: 101%

Q: For `CCN(CC)CCCN1C(=O)C(=O)/C(=C(/O)c2ccc(C)cc2)C1c1ccccn1` (configuration not stated), which viability is on record?
A: 91.8%

Q: For `COc1ccc(CCNS(=O)(=O)c2ccc(C(=O)NCc3ccco3)cc2)cc1OC`, which viability is on record?
A: 80.9%

Q: Which viability does the source give for `O=C(Nc1ccc(Cl)c(Cl)c1)Nc1cc(C(=O)N2CCOCC2)ccc1N1CCCCC1` here?
A: 95.9%

Q: Which viability does the source give for `COc1ccc(-c2coc3c(CN4CCCCC4)c(O)c(CN4CCCCC4)c(O)c3c2=O)cc1` here?
A: 1.48%

Q: Which viability does the source give for `CCc1nnc(NC(=O)CSc2nnc(-c3ccoc3C)n2CC(C)C)s1` here?
A: 106%

Q: Which viability does the source give for `O=C(O)C1C2CCC(C2)C1C(=O)NCCCn1ccnc1` (configuration not stated) here?
A: 90.6%

Q: Which viability does the source give for `COc1cccc2cc(C(=O)n3ccc(C)n3)c(=O)oc12` here?
A: 93.4%

Q: For `CC1(C)CC(=O)c2cc(OCC(=O)N3CCN(c4ccccc4F)CC3)ccc2O1`, which viability is on record?
A: 91.8%

Q: With `O=C(CSc1nnc(-c2ccccc2)o1)N1CCc2ccccc2C1` as the compound, how does the viability read?
A: 93.1%

Q: Which viability does the source give for `CCS(=O)(=O)c1nc2ccccc2n1CC(=O)N1CCOCC1` here?
A: 91%

Q: For `O=C(Cn1cnc2sc(-c3ccccc3)cc2c1=O)N1CCOCC1`, which viability is on record?
A: 97%

Q: Which viability does the source give for `Cc1ccc(NCc2nnc(SCC(=O)NCc3ccco3)n2CC2CCCO2)cc1Cl` (configuration not stated) here?
A: 88.5%

Q: With `Cn1nc(-c2ccc(C(=O)N3CCN(c4ccccc4)CC3)cc2)c2ccccc2c1=O` as the compound, how does the viability read?
A: 92.4%

Q: With `CCc1nnc(NC(=O)CCC(=O)Nc2ccccc2)s1` as the compound, how does the viability read?
A: 90%

Q: Which viability does the source give for `COc1cccc(-c2csc3nc[nH]c(=O)c23)c1` here?
A: 86.7%

Q: Which viability does the source give for `COc1cccc(-n2c(SCC(=O)OC(C)C)nnc2-c2cccnc2)c1` here?
A: 97.4%

Q: For `CC(=O)c1ccc(NC(=O)CSc2nnc(-c3ccoc3C)n2Cc2ccccc2)cc1`, which viability is on record?
A: 93.5%

Q: Which viability does the source give for `O=C(Nc1ccc2c(c1)C(=O)N(C1CCCCC1)C2=O)C1CCCO1` (configuration not stated) here?
A: 90.9%

Q: Which viability does the source give for `CN(Cc1nc(-c2ccncc2)no1)S(=O)(=O)c1ccc(Br)cc1` here?
A: 89.6%

Q: With `O=C(CCCN1C(=O)c2ccccc2C1=O)NCc1cccnc1` as the compound, how does the viability read?
A: 94.2%

Q: Which viability does the source give for `Nc1nc(CN2CCOCC2)cs1` here?
A: 100%

Q: Which viability does the source give for `O=C1CC(C(=O)Nc2ccccc2)C2(CCCC2)O1` (configuration not stated) here?
A: 93.9%

Q: With `CCC1(CC)C(=O)N(C)C(=O)NC1=NCc1ccccc1` as the compound, how does the viability read?
A: 93.1%

Q: For `O=C(CN1C(=O)COc2ccccc21)NCCCN1CCc2ccccc2C1`, which viability is on record?
A: 94.8%

Q: Which viability does the source give for `COc1ccccc1CNC(=O)C1CCN(S(=O)(=O)N2CCCCC2)CC1` here?
A: 81.7%

Q: With `CCCN(CCC)CCCNS(=O)(=O)c1ccc2c(c1)oc(=O)n2C` as the compound, how does the viability read?
A: 94.7%

Q: With `O=C(COC(=O)c1ccc(NS(=O)(=O)c2ccc3c(c2)OCCO3)cc1)NCC1CCCO1` (configuration not stated) as the compound, how does the viability read?
A: 107%

Q: With `O=C(c1nc2n(n1)C(c1ccc(Cl)cc1)C=C(c1ccccc1)N2)N1CCOCC1` (configuration not stated) as the compound, how does the viability read?
A: 91.9%

Q: For `Cc1cc(N2C(=O)C(O)=C(C(=O)c3ccc(C)o3)C2c2cccs2)no1` (configuration not stated), which viability is on record?
A: 79.9%

Q: With `Cc1cc(NCCCn2ccnc2)n2c(nc3ccccc32)c1C#N` as the compound, how does the viability read?
A: 100%

Q: With `COc1ccc(CCNS(=O)(=O)c2ccc3c(c2)OCCO3)cc1` as the compound, how does the viability read?
A: 103%

Q: Which viability does the source give for `Cc1ccc(C)c(C(=O)NC2CC(C)(C)NC(C)(C)C2)c1` here?
A: 86.7%
